Assay results from the supplement of paper PMC5662767.
Where a name gives a salt, the structure may show the parent alone.

What follows are compounds tested on Drosophila S2 cl14 SmoIP sensor cells (assay: normalized SmoIP GFP fluorescence (untreated unstimulated = 0%, untreated Hh-stimulated = 100%); higher = more Smo activation sensor fluorescence). Conditions: stimulation: Hh conditioned medium (+Hh); compound concentration: 2 uM; 24 h.
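Further: flow cytometry read-out as median GFP intensity of gated cells, compounds added 30 min before Hh-conditioned or mock medium, mock-treated cells serving as unstimulated baseline.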

| SMILES | normalized SmoIP GFP fluorescence [%] |
| --- | --- |
| CC(=O)Nc1nc(C)c(-c2ccc(Cl)c(S(=O)(=O)NCCO)c2)s1 | 130 |
| CCCCOc1cc(C(=O)NCCN(CC)CC)c2ccccc2n1 [dibucaine-cinchocaine-hcl] | 113 |
| Cc1ccc2c(c1)C(=O)C1(O)CCN(c3ccccc3)C1=N2 (centres undefined) [blebbistatin] | 105 |
| Cc1ccc(NC(=O)C2(c3ccc4c(c3)OC(F)(F)O4)CC2)nc1-c1cccc(C(=O)O)c1 | 80 |
| O=C(/C=C/c1ccc(O)c(O)c1)c1ccc(O)cc1O [butein] | 77.1 |
| CNCc1cc(-c2ccccc2F)n(S(=O)(=O)c2cccnc2)c1 | 126 |

Same assay, conditions: stimulation: mock conditioned medium (-Hh); compound concentration: 2 uM; 24 h

| SMILES | normalized SmoIP GFP fluorescence [%] |
| --- | --- |
| Cc1nc(C(=O)NCC(=O)O)c(O)c2ccc(Oc3ccccc3)cc12 | 11 |
| CC(=O)Nc1nc(C)c(-c2ccc(Cl)c(S(=O)(=O)NCCO)c2)s1 | -1.13 |
| COc1cc(Nc2nc3ccccc3nc2NS(=O)(=O)c2ccc(NC(=O)c3ccc(C)c(OC)c3)cc2)cc(OC)c1 | 5.66 |
| O=c1c(-c2ccc(O)cc2)coc2cc(O)cc(O)c12 [Genistein] | -0.804 |
| CC1=C(C(=O)Nc2cc3cn[nH]c3cc2F)C(c2ccc(C(F)(F)F)cc2)CC(=O)N1 (centres undefined) | -1.88 |
| COc1ccc(-c2nc(N3CCOCC3)c3sc(CN(C)c4ncc(C(=O)NO)cn4)cc3n2)cn1 [cudc-907] | 82.3 |
| O=C(/C=C/c1ccc(CN(CCO)CCc2c[nH]c3ccccc23)cc1)NO | 79.7 |
| COCCCC/C(=N\OCCN)c1ccc(C(F)(F)F)cc1 [Fluvoxamine-maleate] | 11 |
| c1cn2cc(-c3ccc4cn[nH]c4c3)nc(Nc3ccc(N4CCOCC4)cc3)c2n1 | 2.97 |
| C[C@]12CCC3=C4CCC(=O)C=C4CC[C@H]3[C@@H]1CC[C@@]2(O)CC#N [Dienogest] | 10.2 |
| C#CCC(Cc1cnc2nc(N)nc(N)c2n1)c1ccc(C(=O)N[C@@H](CCC(=O)O)C(=O)O)cc1 (some centres undefined) [Pralatrexate(Folotyn)] | 13.3 |
| COc1cc2c(Oc3ccc4[nH]c(C)cc4c3F)ncnc2cc1OCCCN1CCCC1 [Cediranib] | 52.4 |
| N#C/C(=C\c1ccc(O)c(O)c1)C(=O)NCc1ccccc1 | 9.54 |
| c1cnc2cc3c(cc2n1)[C@@H]1CNC[C@H]3C1 [Varenicline-tartrate] | 2.97 |
| CCNC(=O)c1noc(-c2cc(C(C)C)c(O)cc2O)c1-c1ccc(CN2CCOCC2)cc1 | 32.9 |
| C=C1C(=O)O[C@@H]2/C=C(\C)CC/C=C(\C)CC[C@@H]12 [Costunolide] | 27.4 |
| CN1CCN(CCOc2cc(OC3CCOCC3)c3c(Nc4c(Cl)ccc5c4OCO5)ncnc3c2)CC1 | 10.4 |

| SMILES | normalized SmoIP GFP fluorescence [%] |
| --- | --- |
| O=C(Nc1ccc(OC(F)(F)F)cc1)c1sccc1NCc1ccnc2ccccc12 | 9.86 |
| COc1ccccc1N1CCN(CC(O)COc2cccc3ccccc23)CC1 (centres undefined) [Naftopidil-Dihydrochloride] | -1.88 |
| Oc1nc(-c2ccc(C(F)(F)F)cc2)nc2c1CSCC2 | 5.66 |
| CCCCOc1cc(C(=O)NCCN(CC)CC)c2ccccc2n1 [dibucaine-cinchocaine-hcl] | 0.361 |
| COc1ccccc1OCC(O)CN1CCN(CC(=O)Nc2c(C)cccc2C)CC1 (centres undefined) [Ranolazine-dihydrochloride] | 2.97 |
| CS(=O)(=O)c1ccc(C(=O)Nc2ccc(Cl)c(-c3ccccn3)c2)c(Cl)c1 | 36.8 |
| NC(=O)Nc1cc(-c2cccc(F)c2)sc1C(=O)N[C@H]1CCCNC1 | 45 |
| COC(=O)Nc1ccc(-c2nc(N3CCOCC3)c3cnn(C4CCN(C(=O)OC)CC4)c3n2)cc1 | -12.5 |
| Cc1nc(N)sc1-c1ccnc(Nc2ccc(N3CCOCC3)cc2)n1 | 94.3 |
| Cc1ccc2c(c1)C(=O)C1(O)CCN(c3ccccc3)C1=N2 (centres undefined) [blebbistatin] | -0.378 |
| OC(CCN1CCCCC1)(c1ccccc1)C1CC2C=CC1C2 (centres undefined) [Biperiden-hydrochloride] | 2.64 |
| Cc1cn([C@H]2C=C[C@@H](CO)O2)c(=O)[nH]c1=O [Stavudine] | -2.1 |
| CCN(CC)CC(=O)Nc1c(C)cccc1C [Lidocaine] | 2.97 |
| C=CC(=O)Nc1cccc(Oc2nc(Nc3ccc(N4CCN(C)CC4)cc3)ncc2Cl)c1 | 11 |
| CCOC(=O)Nc1cc(-c2ccc(C)c(NS(C)(=O)=O)c2)nn2c(C)nnc12 [bromosporine] | 49.9 |
| CCOC(=O)[C@H](CCc1ccccc1)N[C@H]1CCc2ccccc2N(CC(=O)O)C1=O [Benazepril-hydrochloride] | 1.35 |
